Screening data: PubChem BioAssay, National Center for Advancing Translational Sciences (NCATS)
HP1b chromo inh – HP1-beta chromodomain-methylated histone interaction inhibition. P83916. AlphaScreen HP1-beta / biotin-H3K9me3 peptide binding. Potency, µM (series often up to 114 µM), inactives show at the top dose activity change, negative = inhibition, actives largely listed as inhibitors. actives 0.56% (n = 390,000); further: nearly all actives have a fitted effect of over 70% in size
Target sequence (P83916 whole entry, looked up): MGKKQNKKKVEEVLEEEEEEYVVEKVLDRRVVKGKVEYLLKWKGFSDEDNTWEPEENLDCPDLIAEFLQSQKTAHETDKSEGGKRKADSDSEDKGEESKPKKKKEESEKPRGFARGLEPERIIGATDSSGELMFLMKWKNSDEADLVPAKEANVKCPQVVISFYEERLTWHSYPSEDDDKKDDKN
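AlphaScreen: HP1-beta (50 nM) preformed 30 min with biotin-H3(1-18)K9me3 peptide (50 nM) in PBS pH 7.4, 0.01% Tween-20. Compound added for 30 min at RT, then streptavidin donor/nickel chelate acceptor beads (10 ug/mL) for 30 min.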
G9a block – inhibitors of human histone lysine methyltransferase G9a | Q96KQ7 | G9a H3K9 monomethylation, AlphaScreen, 2 h | Potency, µM (highest dose often 102 µM), without a hit: at the top dose activity, negative = inhibition, usual class: inhibitors | actives 8.8% (n = 350,000) | AID 504332; further: on the % scale 0 is the no-effect control and ±100 the full control effect; nearly all actives have a fitted effect of over 75% in size
Target sequence (Q96KQ7 913-1193 limits assumed): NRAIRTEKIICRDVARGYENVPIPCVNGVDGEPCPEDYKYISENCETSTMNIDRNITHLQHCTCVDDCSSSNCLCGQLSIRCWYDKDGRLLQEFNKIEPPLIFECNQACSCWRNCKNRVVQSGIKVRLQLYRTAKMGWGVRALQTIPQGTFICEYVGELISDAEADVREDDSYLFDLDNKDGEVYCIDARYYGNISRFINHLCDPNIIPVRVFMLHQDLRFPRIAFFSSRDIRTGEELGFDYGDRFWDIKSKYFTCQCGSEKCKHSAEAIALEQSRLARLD
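AlphaScreen detection with an anti-monomethyl H3K9 antibody quantified product after a 2 h room-temperature reaction containing 500 nM biotinylated H3K9 peptide, 20 µM SAM and 20 nM enzyme, which had been preincubated 15 min with compound.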
BAZ2B inh – inhibitors of human BAZ2B bromodomain | Q9UIF8 | actives 4.4% (n = 360,000) | AID 504333 | AlphaScreen BAZ2B-H3K14Ac peptide displacement | Potency, µM (top dose mostly 114 µM), for inactives: at the highest dose activity change, negative = inhibition, hits mostly inhibitors; further: on the % scale 0 is the no-effect control and ±100 the full control effect; nearly all actives have a fitted effect of over 60% in size
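AlphaScreen luminescence quantifies BAZ2B engagement of H3K14Ac peptide; the protein and biotinylated peptide are both at 50 nM final, buffer PBS pH 7.4 with 0.01% Tween-20, all steps at room temperature.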
L3MBTL1 block – inhibitors of human L3MBTL1; Q9Y468; AlphaScreen L3MBTL1–H3K9me1 peptide binding; Potency, µM (top dose mostly 57.1 µM), without a hit: at the highest dose activity, negative = inhibition, hits mostly inhibitors; actives 0.66% (n = 230,000); AID 485360; further: on the % scale 0 is the no-effect control and ±100 the full control effect; nearly all actives have a fitted effect of over 60% in size
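AlphaScreen proximity signal between nickel-chelate acceptor and streptavidin donor beads (final 10 ug/mL) reports binding of 50 nM L3MBTL1 to 75 nM biotin-H3 K9me1 peptide; complex incubated with compounds 30 min at room temperature; cefsulodin titration as control.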
Sfp PPTase inh – Sfp phosphopantetheinyl transferase inhibition | Potency, µM, for the others: largest response in the series, negative = inhibition, usual class: inhibitors | actives 3.5% (n = 310,000) | AID 1490 | Biochemical Sfp PPTase activity, qHTS;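 further: the enzyme is Sfp with the accession as filed and its product quenches rhodamine fluorescence; 0% = enzyme reaction without inhibitor and -100% = no enzyme wells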
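Buffer: 50 mM Hepes-Na pH 7.6, 10 mM MgCl2, 0.01% Nonidet P-40, 0.01% BSA. Enzyme 15 nM, pre-exposed to compound 15 min; substrates then added and fluorescence change tracked over 30 min.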
JMJD2A Tudor – blocks the human JMJD2A Tudor domain | O75164 | AlphaScreen JMJD2A-Tudor / H3K4me3 peptide binding | Potency, µM (series often up to 114 µM), for the others: at the top dose activity change, negative = inhibition, usual class: inhibitors | actives 4.4% (n = 390,000); further: on the % scale 0 is the no-effect control and ±100 the full control effect; nearly all actives have a fitted effect of over 50% in size
* hit, by the source's call; ? = inconclusive; . = not tested or not shown; [ ] = remark or other dose. This is a sample that favours compounds with a hit; in the whole collection about 12% have one here. The call rests on the fitted dose curve; in most records, active means well fitted curve in the direction sought with a large enough effect; inconclusive means small, poorly fitted or top-dose-only effect, or another doubt; inactive means no such curve, though single readings can be large; an effect the other way counts as inactive or inconclusive. Potency means the concentration at half of the fitted maximal effect.

SMILES	HP1b chromo inh	G9a block	BAZ2B inh	L3MBTL1 block	Sfp PPTase inh	JMJD2A Tudor
COc1cc(/C=C2\SC(=S)N(C(C(=O)O)c3ccccc3)C2=O)ccc1O (stereo unspecified)	?	8.91µM*	?	-0.2%	?	-31.6%
CC(C)OC(=O)CC(=O)c1sc2nc3c(cc2c1N)CN(C)CC3	9.5%	?	?	?	44.7µM*	?
CCN1C(=O)C(NC(C)=O)c2cc(OC)ccc21 (stereo unspecified)	47.8%	50.1µM*	2.2%	0.0%	-17.4%	2.5%
S=c1nc[nH]c2c1ncn2-c1ccccc1	14.7%[57 µM]	.	.	.	.	0.631µM*
NC(=O)CC(NC(=O)c1ccccc1)c1ccc(NC2CCN(Cc3ccccc3)CC2)c([N+](=O)[O-])c1 (stereo unspecified)	16.3%	50.1µM*	?	-4.5%	7.0%	-27.3%
COCCNC(=O)/C(C#N)=C/c1c(N2CCN(c3ccc(OC)cc3)CC2)nc2c(C)cccn2c1=O	-12.9%	28.2µM*	39.8µM*	.	-12.8%	50.1µM*
Cc1ccc(CSc2ccc(-c3ccc4c(c3)OCO4)nn2)cc1	19.2%	50.1µM*	-2.3%	-9.9%	-19.3%	7.5%
O=C(CCC1N=C2c3ccccc3N=C(SCc3ccccc3F)N2C1=O)NC1CCCCC1 (stereo unspecified)	20.5%	13.0%[59 µM]	-9.1%	.	.	-0.3%
O=C(COc1cccc2cccnc12)NNC(=O)Nc1ccccc1	31.0%	-1.4%	-28.5%	-3.8%[11.4 µM]	9.5%	-8.4%
CCc1ccc(/C=C2/SC(N3CCOCC3)=NC2=O)cc1	-13.5%	.	-10.4%	3.0%	-15.6%	-3.8%
COc1ccc(C(=O)NCc2c(C)oc(C)c2C(=O)O)cc1	4.9%	?	-32.1%	-3.0%	5.8%	-19.0%
COc1ccc(-c2sc3cc(OC)c(OC)cc3c2C#CC(C)(C)O)cc1	27.8%	13.4%[0.501 µM]	?	1.9%	.	-26.2%
O=C(NCc1cccnc1)c1ccc(Cl)c(S(=O)(=O)N2CCCCCC2)c1	4.7%	-0.7%	-9.0%	0.6%	-9.4%	25.1µM*
O=C(N/N=C/c1cc(Br)cc([N+](=O)[O-])c1O)c1ccc(NC(=O)c2ccc(F)cc2)cc1	?	35.5µM*	12.6µM*	.	22.2%	31.6µM*
O=[N+]([O-])c1ccc2[nH]c(O)c(N=Nc3ccc(F)cc3)c2c1	8.1%	23.6%	-20.3%	.	-4.4%	-16.4%
Fc1ccc(COc2ccccc2CNCc2ccncc2)cc1	31.9%	?	-25.8%	14.8%	-7.0%	-7.8%
Cc1ccc(Sc2ccc(/C=N/O)cc2[N+](=O)[O-])cc1	-45.0%	?	?	.	-11.7%	44.7µM*
COc1ccc(N=C2NN=C(c3c(C)[nH]c4ccccc34)CS2)cc1	?	8.91µM*	39.8µM*	-20.6%	35.5µM*	?
CCOC(=O)c1cc2occc2n1CCCN1C(=O)c2ccccc2C1=O	?	14.1µM*	50.1µM*	.	-23.5%	?
CCCSc1ncc(Cl)c(C(=O)Nc2ccc(S(=O)(=O)N3CCCC(C)C3)cc2)n1 (stereo unspecified)	17.7%	-27.0%[59 µM]	-18.9%	.	.	-4.2%
Fc1ccc2c(c1)-c1c(cnc3cc(-c4ccc(Cl)cc4)nn13)CO2	22.8%	1.3%[59 µM]	-2.1%	.	.	-3.7%
COc1ccc(NC(=O)/C(Cl)=C(/Cl)S(=O)(=O)Cc2ccc(C)cc2)cn1	32.5%	44.7µM*	-6.5%	.	-2.9%	-9.6%
CCC(=O)N1CCc2cc(Br)cc(S(=O)(=O)CCC(=O)Nc3ccc(CC)cc3)c21	18.5%	-25.6%[59 µM]	4.0%	.	.	-7.2%
Cc1ccc(-c2nc3ncccn3c2NC2CCCC2)o1	13.7%	?	-33.6%	.	-3.2%	-26.0%
CCOc1ncccc1C(=O)N1CCN(c2cccc(C)c2C)CC1	6.8%	22.1%	-1.4%	22.7%	8.4%	-11.8%
SMILES	HP1b chromo inh	G9a block	BAZ2B inh	L3MBTL1 block	Sfp PPTase inh	JMJD2A Tudor
CSc1sc2ccccc2[n+]1CCCS(=O)(=O)[O-]	5.6%	10µM*	-38.4%	7.2%	17.8µM*	89.1µM*
CCC(Sc1nc2ncccc2o1)C(=O)Nc1cccc(C)c1 (stereo unspecified)	20.1%	5.2%[59 µM]	-13.1%	.	.	-2.0%
Cn1nnc2cc(C(=O)N3CCN(c4ccccn4)CC3)ccc21	-1.5%	17.8µM*	4.3%	.	21.0%	-11.6%
CCC(=O)c1c[nH]c(C(=O)NCc2cccs2)c1	27.8%	20.6%[12.7 µM]	-10.9%	.	24.0%	4.9%
COCCNC(=O)NC1(C(F)(F)F)Oc2ccc(Cl)cc2O1 (stereo unspecified)	-22.6%	39.8µM*	7.3%	-0.2%	1.2%	-9.9%[57.1 µM]
CCOc1ccc(NC(=S)NCc2ccc3c(c2)OCO3)cc1	23.2%	10µM*	?	-18.6%	-13.0%	-26.6%
Cc1nn(C)cc1S(=O)(=O)Nc1cccc(Cl)c1	-10.5%	?	2.9%	.	24.5%	-13.7%
Cc1ccc(-c2ccc(/C=C/C(=O)c3ccccc3)o2)cc1	-6.5%	-18.8%[59 µM]	?	-11.8%	11.2µM*	-20.0%
N#Cc1ccc(OCC(=O)Nc2ccc3[nH]c(=O)[nH]c3c2)cc1	0.1%	-6.5%	4.3%	5.3%	.	-11.2%
CCOC(=O)c1c(N)sn(-c2ccccc2C)c1=S	-71.5%	5.62µM*	?	-2.1%	17.8µM*	56.2µM*
Cc1nc(Nc2ccccc2)c2nc(-c3ccccc3)n(CCN3CCOCC3)c2n1	.	.	.	.	1.8%	.
O=C(CSc1nnc2c(n1)[nH]c1ccc(F)cc12)N1CCOCC1	29.0%	-1.7%	-2.8%	10.7%	6.6%	-4.5%
CC(C)COc1ccc(C(=O)N(CC(=O)Nc2ccccc2C(F)(F)F)Cc2ccco2)cc1	-6.5%	-10.4%[2.33 µM]	-9.7%	-0.3%	.	-25.2%
CCCC(=O)Nc1ccc2nc(SCc3ccc(C)cc3)sc2c1	79.9%	39.9%[59 µM]	0.6%	.	.	1.7%
Cc1cc(OCCOCCNCc2ccccc2)ccc1C(C)C	?	10µM*	?	-9.0%	79.4µM*	20µM*
S=c1[nH]nc(-c2cccc(Br)c2)o1	10.2%	1.78µM*	-7.7%	4.0%	10.9%	?
NC(=O)CC[C@H](NC(=O)c1ccc(Cl)cc1)C(=O)NNC(=O)COc1cccc(Br)c1	37.8%	.	.	1.8%	.	-2.8%
O=c1c(-c2cccs2)nc2cnc(N3CCOCC3)nc2n1Cc1cccs1	.	1.9%[0.501 µM]	.	.	27.7%	.
CCCCC[C@H](O)/C=C/C=C\CCCCCCCCCC(=O)O	.	.	.	.	-11.5%	.
C[C@H](NC(=O)[C@@H]1Cc2ccccc2CN1)C(=O)NCC1CCCO1 (stereo partly specified)	19.1%	39.8µM*	-3.8%	.	14.1%	?
COc1ccc(-c2cc(=O)c3c(OC)c(OC)c(OC)cc3o2)cc1OC	.	.	.	.	1.6%	.
CN(C)c1ccc(C(=S)N2CCN(S(=O)(=O)c3ccccc3)CC2)cc1	19.6%	12.6µM*	?	.	-5.8%	5.4%
Cc1ccc([C@H]2Nc3ccc(S(=O)(=O)Nc4cccc(Cl)c4C)cc3[C@H]3C=CC[C@H]32)cc1	1.2%	14.1µM*	?	.	.	?
